{"source": "PubChem BioAssay AID1063", "about": "(University of Pittsburgh Molecular Library Screening Center, 2008)", "note": "Out of some 200,000 compounds screened, about 18,000 (9%) were called active. The list comes from a sample in which actives are over-represented; it also holds similar structures and randomly drawn compounds. A number with no mark means an inactive call. Rule as the data show it: active = inhibition above about 50%; inactive = the rest.", "data": [{"assay": "Leishmania major promastigote growth inhibition, primary screen (AID 1063);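 also: promastigotes grown with compound for 44 hours at 28 °C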", "conditions": "Leishmania major promastigotes, resazurin fluorescence viability; at 10 µM; hits give high values", "values": [{"smiles": "COc1cccc(C(=O)Nc2nc3ccc(S(C)(=O)=O)cc3s2)c1", "inhibition": "16%"}, {"smiles": "CC(=O)N1CCN(c2cccc(C)c2C)CC1", "inhibition": "-2.3%"}, {"smiles": "CCCCNC(=O)N1CCN(S(C)(=O)=O)CC1", "inhibition": "-0.76%"}, {"smiles": "CCOc1ccc(Nc2nc(Cl)nc(N3CCN(c4ccc(OC)cc4)CC3)n2)cc1", "inhibition": "53% (active)"}, {"smiles": "Cc1ccc(SCCC(=O)NCc2ccccn2)cc1", "inhibition": "3.06%"}, {"smiles": "COc1ccc(-c2csc(-c3cccs3)n2)cc1OC", "inhibition": "0.19%"}, {"smiles": "CCc1ccc(NC(=O)Nc2ccncc2)cc1", "inhibition": "24.8%"}, {"smiles": "COC(=O)c1cccc([N+](=O)[O-])c1CS(=O)(=O)c1ccc(C)cc1", "inhibition": "-1.5%"}, {"smiles": "Cc1ccc(C(=O)N2CC(=O)Nc3ccccc32)o1", "inhibition": "-0.84%"}, {"smiles": "S=c1ccc2ccccc2[nH]1", "inhibition": "-8.39%"}, {"smiles": "CCCCCCCC1(C)NC(=O)N(CC(=O)Nc2cc(C)on2)C1=O", "note": "(stereo unspecified)", "inhibition": "20.5%"}, {"smiles": "O=C(NCC(=O)N(CC1CCCO1)C(C(=O)NC1CCCCC1)c1ccccc1)c1ccco1", "note": "(stereo unspecified)", "inhibition": "-4.69%"}, {"smiles": "CCCCn1nc(C(=O)OCC(=O)Nc2sccc2C(N)=O)c2ccccc2c1=O", "inhibition": "-6.96%"}, {"smiles": "O=C(c1ccc(OC2CCN(Cc3ccccn3)CC2)cc1)N1CCCCCC1", "inhibition": "39.9%"}, {"smiles": "O=C(COc1cc(Cl)c(Cl)cc1Cl)NCCc1ccccn1", "inhibition": "-5.85%"}, {"smiles": "O=C(c1cccs1)N1CCCC(c2nc(-c3ccc(F)cc3)no2)C1", "note": "(stereo unspecified)", "inhibition": "-8.27%"}, {"smiles": "Cc1cccc(NC(=S)N2CCC(O)CC2)c1C", "inhibition": "-2.49%"}, {"smiles": "Cc1ccc(S(=O)(=O)Cn2nnnc2CN2CCN(Cc3ccc4c(c3)OCO4)CC2)cc1", "inhibition": "93.4% (active)"}, {"smiles": "C=CCNC(=S)N1CCN(CCN=Cc2c(C)[nH]n(-c3ccc([N+](=O)[O-])cc3)c2=O)CC1", "inhibition": "-7.1%"}, {"smiles": "CCN(CC)CCNC(=O)c1ccc(NS(=O)(=O)c2ccc3c(c2)OCCO3)cc1", "inhibition": "-8.8%"}, {"smiles": "O=C(NCc1cccs1)c1cc(-c2ccccn2)nc2ccc(Br)cc12", "inhibition": "-5.05%"}, {"smiles": "CN(C)c1ccc(/C=N/NC(=O)C(O)c2ccc(Br)cc2)cc1", "note": "(stereo unspecified)", "inhibition": "4.17%"}, {"smiles": "Cc1c(Cl)cccc1NC(=O)CSc1ccc(-c2cccnc2)nn1", "inhibition": "10.9%"}, {"smiles": "NS(=O)(=O)c1cccc(NC(=O)COC(=O)/C=C/c2ccco2)c1", "inhibition": "-5.99%"}, {"smiles": "Cn1c(=O)c2c(nc(N/N=C/c3cccs3)n2Cc2ccc(Br)cc2)n(C)c1=O", "inhibition": "60.3% (active)"}, {"smiles": "Cc1onc(C(=O)NN)c1C(=O)N1CCN(C(c2ccccc2)c2ccccc2)CC1", "inhibition": "-5.09%"}, {"smiles": "Cc1ccc2[nH]c(=O)c(CN(CC3COCCO3)C(=O)Nc3ccccc3C)cc2c1", "note": "(stereo unspecified)", "inhibition": "4%"}, {"smiles": "COc1ccc(OC)c(C(=O)c2ccc(C(=O)N3CCN(Cc4csc(C)n4)CC3)cc2)c1", "inhibition": "-0.79%"}, {"smiles": "Cc1cc(C)cc(C(=O)NC2C(=O)N3C(C(=O)O)=C(CSc4nnc(C)s4)CSC23)c1", "note": "(stereo unspecified)", "inhibition": "-0.22%"}, {"smiles": "O=C(CCc1n[nH]c(=O)[nH]c1=O)N/N=C/c1ccc(Br)o1", "inhibition": "0.7%"}, {"smiles": "O=C1Nc2ccccc2C12Nc1ccccc1S2", "note": "(stereo unspecified)", "inhibition": "-4.59%"}, {"smiles": "COc1ccc(C(C)=O)cc1CSc1nc2nc(C)cc(C)n2n1", "inhibition": "-4.13%"}, {"smiles": "COc1ccc(-c2csc(NC(=O)COC(=O)Cc3ccc(Cl)cc3Cl)n2)cc1", "inhibition": "1.41%"}, {"smiles": "CCc1nnc(NC(=O)CSc2nc3ccccc3c(=O)n2CCCOC)s1", "inhibition": "11.7%"}, {"smiles": "Cc1nc2ccccc2n1CC(=O)N/N=C/c1cccnc1", "inhibition": "-4.45%"}, {"smiles": "N#Cc1ncc(C(F)(F)F)cc1Oc1cccnc1", "inhibition": "-5.89%"}, {"smiles": "O=C(NCCc1ccccc1)c1ccc(OCCOc2ccccc2)cc1", "inhibition": "-1.38%"}, {"smiles": "O=C(c1ccccc1-c1ccccc1)N1CCOCC1", "inhibition": "1.25%"}, {"smiles": "CC1CCCC(C)N1/N=C/c1ccccc1OC(F)F", "note": "(stereo unspecified)", "inhibition": "-3.94%"}, {"smiles": "CCCCCCn1c(CN2CCCCC2)nc2c1c(=O)n(C)c(=O)n2C", "inhibition": "6.89%"}, {"smiles": "COc1ccc(C(=O)C2CCCN(C(=O)c3cc4nc(C)cc(C)n4n3)C2)cc1F", "note": "(stereo unspecified)", "inhibition": "57.3% (active)"}, {"smiles": "CCN1CCN(c2cc3nc(C)n(Cc4ccccc4)c(=O)c3cc2NC(=O)c2ccccc2F)CC1", "inhibition": "98.3% (active)"}, {"smiles": "O=C(NNS(=O)(=O)c1ccc(Cl)cc1)C1CCN(Cc2ccccc2)CC1", "inhibition": "95.9% (active)"}, {"smiles": "O=C(Cc1ccccc1)N1CCN(S(=O)(=O)c2ccc([N+](=O)[O-])cc2)CC1", "inhibition": "5.24%"}, {"smiles": "Cc1onc(-c2ccccc2)c1C(=O)N1CCOCC1", "inhibition": "0.76%"}, {"smiles": "CC(=O)NC1=NN(C(C)=O)C(C)(c2ccc(C)cc2)S1", "note": "(stereo unspecified)", "inhibition": "63.1% (active)"}, {"smiles": "COc1ccc(C(=O)NC2CCN(C(=S)Nc3ccccc3)CC2)cc1", "inhibition": "-5.57%"}, {"smiles": "FC(F)(F)c1cccc(NC(=S)Nc2cccc(Cl)c2)c1", "inhibition": "75.6% (active)"}, {"smiles": "O=C1CC(N2CCN(c3ccc(F)cc3)CC2)C(=O)N1c1ccccc1", "note": "(stereo unspecified)", "inhibition": "-0.81%"}, {"smiles": "CNC(=S)N1N=C(c2ccccc2)CC1c1ccc(Br)cc1", "note": "(stereo unspecified)", "inhibition": "99.3% (active)"}, {"smiles": "CC(C)(C)[C@H]1C=C(C(=O)NCc2ccccc2)O[C@@H](OCc2ccc(CO)cc2)C1", "inhibition": "20.8%"}, {"smiles": "Cn1c(=O)c2cc(S(=O)(=O)NCCC(=O)Nc3ccc(F)cc3F)ccc2n(C)c1=O", "inhibition": "8.04%"}, {"smiles": "COc1ccc(-c2ccc(CCC(=O)O)n2-c2ccc(O)cc2)cc1", "inhibition": "-1.18%"}, {"smiles": "Cn1cnnc1Sc1ccc(S(C)(=O)=O)cc1[N+](=O)[O-]", "inhibition": "-6.44%"}, {"smiles": "COc1cc(N2C(=O)c3ccccc3C2=O)c(Cl)cc1C(=O)OCC(=O)N1CCOCC1", "inhibition": "16.7%"}, {"smiles": "Cc1ccc(C(=O)N/C(=C/c2ccco2)C(=O)NCCc2c[nH]c3ccccc23)cc1C", "inhibition": "32.8%"}, {"smiles": "O=C(NCc1nnc(SCC(=O)N2CCCc3ccccc32)o1)c1ccccc1F", "inhibition": "-5.95%"}, {"smiles": "O=C(COC(=O)/C=C/c1nc2ccccc2s1)Nc1ccccc1Oc1ccccc1", "inhibition": "51.7% (active)"}, {"smiles": "Cc1ccc(Cl)cc1NC(=O)c1ccccn1", "inhibition": "-2.2%"}, {"smiles": "CN(Cc1nc2ccc(F)cc2[nH]1)Cc1nc(CC2CC2)no1", "inhibition": "-4.94%"}, {"smiles": "CCOC(=O)Nc1sc(C(=O)N(C)C)c(C)c1C(=O)OCC", "inhibition": "7.28%"}, {"smiles": "COc1ccc(CCNC(=O)CN(c2ccccc2)S(C)(=O)=O)cc1", "inhibition": "-6.75%"}, {"smiles": "Cc1noc(C)c1COc1cccc(C(=O)Nc2cccnc2)c1", "inhibition": "4.43%"}, {"smiles": "Cc1ccc(-c2nn(-c3cccc(F)c3)cc2CNCCc2ccncc2)o1", "inhibition": "56.8% (active)"}, {"smiles": "CCOc1ccc2nc(NC(=O)c3cc([N+](=O)[O-])ccc3N3CCOCC3)sc2c1", "inhibition": "96% (active)"}, {"smiles": "CS(=O)(=O)N(CC(=O)NC1CCCC1)Cc1ccc(F)cc1", "inhibition": "-5.9%"}, {"smiles": "CCN(CC)S(=O)(=O)c1ccc2[nH]cc(C(=O)NCCc3ccccc3)c(=O)c2c1", "inhibition": "7.93%"}, {"smiles": "O=C(c1cccc([N+](=O)[O-])c1)N1CCN(C(=O)c2ccco2)CC1", "inhibition": "0.98%"}, {"smiles": "Cc1cc(NC(=O)CN2C(=O)NC(CCc3ccccc3)C2=O)no1", "note": "(stereo unspecified)", "inhibition": "4.06%"}, {"smiles": "CCc1cccc2c(=O)c(C(=O)NCCCOC)c[nH]c12", "inhibition": "-1.23%"}, {"smiles": "CCCOCC(O)CC(CC)C(=O)NNC(=S)Nc1ccccc1", "note": "(stereo unspecified)", "inhibition": "-2.02%"}, {"smiles": "Cc1[nH]nc(SCC(=O)NCC(C)C)c1[N+](=O)[O-]", "inhibition": "-6.19%"}, {"smiles": "CNc1nccc(-c2ccc(Cl)cc2)c1C#N", "inhibition": "-6.29%"}, {"smiles": "C=CCNC(=O)/C(=C\\c1cccc([N+](=O)[O-])c1)NC(=O)c1ccccc1", "inhibition": "-2.62%"}, {"smiles": "COc1ccc(NC(=O)c2c(C)oc3c2CCCC3)cc1", "inhibition": "-5.6%"}, {"smiles": "CC(C)N(C(=O)CSc1nc(COc2ccccc2)nc2ccccc12)C(C)C", "inhibition": "21.6%"}, {"smiles": "CCc1ccc(NC(=O)C(=O)N/N=C(\\C)CC(=O)NCCOC)cc1", "inhibition": "-2.29%"}, {"smiles": "CCOC(=O)c1oc2c(CN3CCN(C)CC3)c(O)ccc2c(=O)c1-c1ccc(Br)cc1", "inhibition": "23.6%"}, {"smiles": "COc1ccc(CS(=O)/C(Cl)=C(/Cl)C(=O)Nc2ccc(OC)nc2)cc1", "note": "(stereo unspecified)", "inhibition": "101% (active)"}, {"smiles": "C/[N+]([O-])=C\\c1ccc([N+](=O)[O-])o1", "inhibition": "98.5% (active)"}, {"smiles": "CC(=O)NC(Cc1ccc(F)cc1)C(=O)O", "note": "(stereo unspecified)", "inhibition": "83.9% (active)"}, {"smiles": "CCN(CC)S(=O)(=O)c1cc([N+](=O)[O-])ccc1NNC(=O)Nc1ccccc1", "inhibition": "31.2%"}, {"smiles": "c1cncc(-c2nnc3n2C2(CCCCC2)Cc2ccccc2-3)c1", "inhibition": "-0.67%"}, {"smiles": "CCN(CC)c1ccc2oc(=O)c(C)nc2c1", "inhibition": "96.6% (active)"}, {"smiles": "COCCCNC(=O)c1ccc2c(c1)ncn2-c1ccccc1OC", "inhibition": "-1.51%"}, {"smiles": "S=c1[nH]nc(CSCc2ccc(Cl)cc2Cl)n1-c1ccccc1", "inhibition": "14.5%"}, {"smiles": "CCCc1[nH]nc2c1C(c1ccc(OC)c(Cn3nc(C)c(Br)c3C)c1)C(C#N)=C(N)O2", "note": "(stereo unspecified)", "inhibition": "41.6%"}, {"smiles": "CCOc1ccc(N2C(=O)Nc3ccccc3C2(O)C(=O)NCc2ccco2)cc1", "note": "(stereo unspecified)", "inhibition": "-6.71%"}, {"smiles": "CCC(C)(C)NC(=O)CN(Cc1cccs1)C(=O)CNS(=O)(=O)c1ccc(F)cc1", "inhibition": "-4.43%"}, {"smiles": "Cc1[nH][nH]c(=O)c1C(c1ccc(-c2ccc(Cl)cc2)o1)c1c(C)[nH][nH]c1=O", "inhibition": "100% (active)"}, {"smiles": "O=C(O)CCN(Cc1ccccc1)S(=O)(=O)c1c(Cl)cccc1Cl", "inhibition": "-2.19%"}, {"smiles": "CCCCN(CC)CCCNC(=O)c1ccc(CSc2nc3ccncc3[nH]2)cc1", "inhibition": "-5.43%"}, {"smiles": "CC(C)(C)NC(=O)COC(=O)c1cc(Cl)ccc1[N+](=O)[O-]", "inhibition": "2.68%"}, {"smiles": "COc1ccc(-c2nn(-c3ccccc3)cc2/C=N/Nc2ccccn2)cc1OC", "inhibition": "27.8%"}, {"smiles": "C=CCNc1nnc(SCC(=O)N2CCCCC2)c2ccccc12", "inhibition": "54.3% (active)"}, {"smiles": "Cc1nc(SCc2ccc(F)cc2)c([N+](=O)[O-])[nH]1", "inhibition": "-7.82%"}]}]}
